We go through 62 compounds from PubChem BioAssay AID1063 (University of Pittsburgh Molecular Library Screening Center, 2008).

Out of some 200,000 compounds screened, about 18,000 (9%) were called active. Cut-off read from the data, not from the text of the source: active = inhibition above about 50%; inactive = the rest. For the sample, actives were picked, then their nearest neighbours and some compounds at random.

The test is described as follows: antileishmanial activity against promastigotes – primary screen (AID 1063).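 Note: promastigotes grown with compound for 44 hours at 28 °C.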 Conditions: Leishmania major promastigotes, resazurin fluorescence viability; at 10 µM; active compounds read high. A general note: Resazurin is reduced to fluorescent resorufin, in cell work by metabolically active cells.
As for `CC(C)(C)NC(=O)CN1CCC(NC(=O)C23CC4CC(CC(C4)C2)C3)CC1`, the inhibition (usually the change of the read-out against control, counted positive when it falls) was 3.92% (inactive).

In the case of `CC(Sc1nc2cc(Cl)ccc2s1)C(=O)Nc1ccc2c(c1)OCO2` (configuration not stated), the inhibition was 3.45% (inactive).

As to `CN(C)c1ccc(C(=S)N2CCN(C(=S)Nc3ccc(Cl)cc3)CC2)cc1`, the inhibition was -3.85% (inactive).

For `Cc1ccc(-c2cc(C(=O)N/N=C/C=C/c3ccco3)c3ccccc3n2)cc1C`, the inhibition is 55.7% (active).

`CCCn1nc(C(=O)N2CCCc3ccccc32)c2ccccc2c1=O`: the inhibition is 26.1% (inactive).

Take `COc1ccc(Cc2nnc(N/N=C/c3ccccc3O)[nH]c2=O)cc1OC`: the inhibition is 97.4% (active).

`Cc1ccc(-c2noc(CSc3nnnn3-c3ccccc3)n2)cc1`: the inhibition was 7.86% (inactive).

Take `c1ccc2cc(OCCN3CCCC3)ccc2c1`: the inhibition is 84.2% (active).

For `Cc1ccnc(NC(=O)CCC(=O)N(CC(=O)NCCc2ccccc2)Cc2cccs2)c1`, the inhibition was -4.68% (inactive).

With `Cn1c(SCC(=O)OC2CCCCC2)nnc1-c1ccc(S(=O)(=O)N2CCCC2)cc1`, the inhibition is -0.74% (inactive).

`Cc1ccc(SCCC(=O)NCc2ccccn2)cc1`: the inhibition was 3.06% (inactive).

In the case of `COc1cc(NC(=S)NCCSc2ccc(C)cc2)cc(OC)c1`, the inhibition is 7.14% (inactive).

Consider `CCN(CC)c1ccc(/C=N/Nc2nc(C)cc(=O)[nH]2)cc1`, for which the inhibition is -1.36% (inactive).

For `COc1ccc(C(=O)Nc2ncc3c(n2)-c2ccccc2CC3)cc1`, the inhibition is 33.3% (inactive).

On to `CCN(CC)C(=O)C(=O)c1cn(CC(=O)NCc2ccc3c(c2)OCO3)c2ccccc12`, for which the inhibition is -5.27% (inactive).

For the compound `COc1ccc(C)cc1NC(=S)Nc1ccccc1SC`, the inhibition was 5.88% (inactive).

As to `O=C(CSc1nnc(-c2ccncc2)n1-c1ccc(Cl)cc1)Nc1ccc(C(=O)O)cc1`, the inhibition was -7.6% (inactive).

In the case of `Cc1ccccc1CSc1nnc(-c2ccccc2)c(=O)[nH]1`, the inhibition is -8.07% (inactive).

For the compound `COc1ccc(N2CCN(C(C)=C3C(=O)c4ccccc4C3=O)CC2)cc1`, the inhibition is 0.6% (inactive).

Regarding `O=C(CSc1nnc(-c2cccs2)n1-c1ccccc1)N1CCN(C(=O)c2ccco2)CC1`, the inhibition was -10.5% (inactive).

`CCN1CCN(C(=O)c2ccccc2N(C)S(=O)(=O)c2ccc(C)cc2)CC1`: the inhibition is -0.79% (inactive).

As to `CCOc1cccc(NC(=O)C2CCCN(S(=O)(=O)c3ccc(OC)cc3)C2)c1` (configuration not stated), the inhibition is 30.8% (inactive).

Take `Cc1nnc(SCC(=O)NCCOc2ccc(Cl)cc2)n1-c1ccccc1`: the inhibition was -1.38% (inactive).

As to `COc1ccccc1OCCC(=O)OCC(=O)NC(=O)NC(C)(C)C`, the inhibition is -5.7% (inactive).

`Cc1ccc2cc(C#N)c(NCCNC(=S)NCCCN3CCOCC3)nc2c1`: the inhibition is 1.99% (inactive).

Regarding `CC(C)c1ccc(/C=C/C(=O)NNC(=O)c2cccnc2)cc1`, the inhibition was -0.93% (inactive).

As to `CC(C)N1CCC(NC(=O)Nc2ccccc2)CC1`, the inhibition is -2.35% (inactive).

As for `O=C(O)/C=C/C(=O)NNc1ccc([N+](=O)[O-])cc1`, the inhibition is -9.99% (inactive).

For the compound `CC(C)(C)C(=O)NCCCNc1ccc([N+](=O)[O-])cc1`, the inhibition was -6.51% (inactive).

Consider `COc1cc(/C=C(\C#N)C(=O)Nc2ccc3ccccc3c2)c([N+](=O)[O-])cc1OC`, for which the inhibition is -8.56% (inactive).

For `COc1cc2[nH]c(=S)n(Cc3ccc(F)cc3)c(=O)c2cc1OC`, the inhibition is -5.46% (inactive).

With `CC(=O)NC1CC2CCCC(C1)N2CC(=O)Nc1ccccc1` (configuration not stated), the inhibition was -0.85% (inactive).

As to `CNC(=O)c1ccsc1NC(=O)c1ccc(S(=O)(=O)N2CCOCC2)cc1`, the inhibition was 12.3% (inactive).

As for `c1ccc(-n2nnnc2-c2cccnc2)cc1`, the inhibition was -7.89% (inactive).

Consider `O=C(/C=C/c1ccco1)Nc1cccc(-c2nc3ccccc3[nH]2)c1`, for which the inhibition is 28.8% (inactive).

With `COc1cccc(NC(=O)COC(=O)CCOc2ccccc2OC)c1`, the inhibition was -0.7% (inactive).

Turning to `COCCC(=O)Nc1ccc2c(c1)CN(C(=O)CCOC)CC2`, the inhibition is -5.46% (inactive).

Consider `CC(=O)c1cc(C#N)c(N2CC(C)OC(C)C2)nc1C` (configuration not stated), for which the inhibition is -0.03% (inactive).

As to `Cn1c(=O)c2c(nc(SCC(=O)Nc3ccccc3N3CCCCC3)n2C)n(C)c1=O`, the inhibition was 31% (inactive).

`CCOC(=O)c1ccc(NC(=O)C2CC(=O)Nc3nc4ccccc4n32)cc1` (configuration not stated): the inhibition is -4.72% (inactive).

Turning to `COc1ccccc1N1CCN(C(=O)c2cc(-c3ccc(Cl)c(Cl)c3)on2)CC1`, the inhibition was -6.68% (inactive).

`CN(C)c1ccc(/C=N\S(=O)(=O)c2ccccc2)cc1`: the inhibition is 51.7% (active).

Turning to `O=C(COC(=O)c1cc(S(=O)(=O)N2CCCCC2)ccc1Cl)NCc1ccco1`, the inhibition is 7.75% (inactive).

`CC1=C(C)C(=O)OC(C(C)C2CCC3C4CC=C5CC(OC6OC(COC7OC(CO)C(O)C(O)C7O)C(O)C(O)C6O)CC(O)C5(C)C4CCC23C)C1` (configuration not stated): the inhibition is -11.1% (inactive).

With `Cc1ccc(S(=O)(=O)NCCC(c2ccccc2)c2ccccc2)cc1C(=O)O`, the inhibition is -13.6% (inactive).

For the compound `O=C(Nc1ccccc1)N1CCN(C(=O)Nc2ccccc2)CC1`, the inhibition is -5.42% (inactive).

Regarding `COc1ccc(C(CCN(Cc2ccc(OC)c(OC)c2)C(=O)CCl)c2ccccc2)cc1` (configuration not stated), the inhibition was 100% (active).

In the case of `CS(=O)(=O)N(CC(O)Cn1c2ccccc2c2ccccc21)c1cccc2ccccc12` (configuration not stated), the inhibition is 100% (active).

Turning to `Cc1cccc(C(=O)Nc2nnc(Cc3c[nH]c4ccccc34)s2)c1`, the inhibition is 19.2% (inactive).

With `Cc1cccc(OCC(O)CN2CCN(CCN3C(=O)c4cccc5cccc(c45)C3=O)CC2)c1C` (configuration not stated), the inhibition is 99.9% (active).

Turning to `S=c1[nH]nc(NCCc2ccccc2)s1`, the inhibition was -6.01% (inactive).

For `CC(=O)Nc1ccc(S(=O)(=O)NC2(C(F)(F)F)C(=O)NC(C)=C2C#N)cc1` (configuration not stated), the inhibition was -4.23% (inactive).

With `OCC1(Cc2ccccc2C(F)(F)F)CCN(Cc2cccc3cnccc23)CC1`, the inhibition was 88.2% (active).

Regarding `COC(=O)C(C(=O)Nc1cccc(Cl)c1C)C1CCCC1` (configuration not stated), the inhibition was -0.21% (inactive).

On to `CCC(C(=O)Nc1ccc(C(C)C)cc1)c1ccccc1` (configuration not stated), for which the inhibition is -1.77% (inactive).

For the compound `CN1CCN(c2ccc(NC(=O)COc3ccc(Cl)cc3Cl)cc2)CC1`, the inhibition was 98.7% (active).

In the case of `Fc1ccccc1Cn1cnc(NC(=S)NCCc2ccccc2)n1`, the inhibition was -2.69% (inactive).

Turning to `O=C(CNC1CCCCC1)NCC1(c2ccccc2)CCCC1`, the inhibition is 19.4% (inactive).

In the case of `Cc1ccc(CN(Cc2cccnc2)C(=S)Nc2cc(Cl)ccc2C)cc1`, the inhibition was 93.8% (active).

Consider `C=CCN(CC=C)S(=O)(=O)c1ccc(C(=O)Nc2nc3c(s2)CCc2ccccc2-3)cc1`, for which the inhibition is 25.3% (inactive).

As to `Cc1nnc(SCC(=O)N2c3ccccc3C(C)(c3ccc(Cl)cc3)CC2(C)C)s1` (configuration not stated), the inhibition is 56.6% (active).

Regarding `CC[n+]1c(C)n(-c2ccccc2)c2ccc(NC(C)=O)cc21`, the inhibition is 98.2% (active).
